GLP1R cytotox – cytotoxicity in counter-screen for GLP-1R inverse agonists. Potency, µM (series often up to 38.3 µM), for the others: top-dose activity change, negative = inhibition, most hits filed as inhibitors. AID 624418. HEK293 cAMP-luciferase reporter cells, luminescence, 24 h. hit rate 0.13% among 410,000;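 also: loss of luciferase light is scored as toxicity; % is scaled to controls: 0 for no effect and ±100 for the full control effect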
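1536-well qHTS counterscreen of the MLSMR; 200 cells/uL, 12 h pre-incubation, 23 nL cpd, 24 h at 37 deg C 5% CO2, luciferase detection reagent, 12 min RT, luminescence. Inhibition = undesired.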
VP16 counter – counter-screen for ROR gamma inhibitors: Gal4-VP16 reporter. Drosophila S2 Gal4-VP16 UAS-luciferase, luminescence, 20 h. Potency, µM (highest dose often 53.6 µM), for inactives: top-dose activity, negative = inhibition, hits mostly inhibitors. hit rate 3.5% among 310,000. AID 2546;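 also: Gal4-VP16 expression switched on by copper sulfate through the metallothionein promoter; % is scaled to controls: 0 for no effect and ±100 for the full control effect; nearly all actives have a fitted effect of over 50% in size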
RORg inh – blocks mouse ROR gamma transcriptional activity | P51450 | Drosophila S2 Gal4-RORgamma UAS-luciferase reporter, 20 h | Potency, µM (top dose mostly 53.6 µM), for inactives: top-dose activity change, negative = inhibition, most hits filed as inhibitors | hit rate 5.4% among 310,000 | AID 2551; also: % is scaled to controls: 0 for no effect and ±100 for the full control effect; nearly all actives have a fitted effect of over 60% in size
Target sequence (P51450 whole entry, looked up, the tested form may be a part): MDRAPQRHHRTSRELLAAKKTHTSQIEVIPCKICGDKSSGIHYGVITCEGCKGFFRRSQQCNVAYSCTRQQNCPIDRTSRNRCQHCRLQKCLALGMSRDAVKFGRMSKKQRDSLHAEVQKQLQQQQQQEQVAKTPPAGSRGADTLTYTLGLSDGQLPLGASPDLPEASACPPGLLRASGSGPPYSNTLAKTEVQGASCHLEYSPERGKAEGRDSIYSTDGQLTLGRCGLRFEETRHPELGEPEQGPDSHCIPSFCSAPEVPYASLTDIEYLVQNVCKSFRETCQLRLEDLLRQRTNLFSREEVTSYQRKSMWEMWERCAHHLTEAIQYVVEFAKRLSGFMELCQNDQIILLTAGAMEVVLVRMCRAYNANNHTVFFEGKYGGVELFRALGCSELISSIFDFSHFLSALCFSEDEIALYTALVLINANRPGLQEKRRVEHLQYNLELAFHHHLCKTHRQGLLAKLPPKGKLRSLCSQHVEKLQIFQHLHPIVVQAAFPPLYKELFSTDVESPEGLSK
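Read-out: Photinus luciferase luminescence; inhibitors lower reporter signal. Insect Schneider cells with Gal4-ROR gamma fusion under metallothionein promoter, UAS reporter; 700 uM final copper sulfate induction, 20 hr, ambient temperature.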
GLP1R ag – agonists of human GLP-1 receptor. P43220. HEK293 GLP-1R CRE-luciferase, luminescence, 4-6 h; cells express a hypersensitive GLP-1R form. Potency, µM (highest dose often 45.6 µM), for the others: at the top dose activation, most hits filed as activators. hit rate 0.007% among 380,000. AID 624172; also: % of control where 0% means no effect
GLP1R inv ag – GLP-1 receptor (human) inverse agonism; hit rate 1.6% among 410,000; Potency, µM (doses to about 38.3 µM), for inactives: top-dose activity change, negative = inhibition, actives largely listed as inhibitors; AID 624417; HEK293 GLP-1R CRE-luciferase, luminescence, 24 h; GLP-1R form is constitutively active; also: % is scaled to controls: 0 for no effect and ±100 for the full control effect; nearly all actives have a fitted effect of over 55% in size
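Luminescence readout: a drop in cAMP-driven luciferase signal flags inverse agonism at a constitutively active GLP-1R stably expressed in HEK293. Compound exposure lasted 24 hr at 37 deg C, 5% CO2.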
* marks the source's active call; other numbers are inactive results; ? = inconclusive; / = no result given; ! = not active in a repeat; [ ] = remark or other dose. The list is not random: actives were taken first. Their share in the collection is about 5.9%. Calls follow the shape of the dose curve; as a rule, active = well fitted curve in the direction sought with a large enough effect; inconclusive = small, poorly fitted or top-dose-only effect, or another doubt; inactive = no such curve, though single readings can be large; an effect the other way counts as inactive or inconclusive. Potency is read from the fitted curve at half-maximal effect.

SMILES	GLP1R cytotox	VP16 counter	RORg inh	GLP1R ag	GLP1R inv ag
O=C(Nc1ccc(F)cc1F)c1cncc(Br)c1	0%	-19%	-2%	11%	-17%
O=C(NCc1ccco1)c1cc(S(=O)(=O)N2CCCC2)ccc1Cl	-4%	1%	-1%	-4%	-29%
C=CCN1C(c2cccc(C(F)(F)F)c2)=CS/C1=C(\C#N)c1nnc(N2CCOCC2)n1-c1ccccc1	-18%	/	/	-4%	?
Cc1ccc(SCc2cn3ccccc3n2)cc1	?	?	10µM*	11%	?
COc1ccc(-n2c(Cc3cccn3C)nnc2SCC(=O)Nc2ccc(C)c(Cl)c2)cc1	-16%	11µM*	?	-6%	?
COc1ccc(NC(=O)c2nc[nH]c2C(=O)NCC(=O)OC(C)(C)C)cc1	4%	?	?	14%	2%
CCCC1OC2CC3C4CCC5=CC(=O)C=CC5(C)C4C(O)CC3(C)C2(C(=O)O)O1 (configuration not stated)	-26%	-10%	14µM*	-1%	-31%
O=C(N/N=C/c1ccccn1)c1ccccc1	19%	-12%	16%	-11%	-15%
CCOC(=O)/C=C/CCC/C=C/C(=O)c1ccccc1	/	0%	-21%	/	/
Cc1cc(C)cc(NC(=O)CSc2nccn2C2CCCC2)c1	1%	/	/	/	-16%
Cc1ccc(C(=O)N/N=C2\CCSC2)cc1[N+](=O)[O-]	-26%	?	10µM*	0%	18%
CCCC1=Nc2cc(C(=O)NCCc3ccccc3)ccc2Sc2ccc(C)cc21	?	/	/	-6%	?
Cc1cc(/C=N/NC(N)=S)c(C)n1-c1ccc(Br)cc1	?	-2%[10 µM]	0.56µM*	-1%	?
S=c1[nH]nc(-c2ccc(Cl)cc2)n1Cc1ccccc1	-6%	2.8µM*	1.8µM*	0%	-23%
Cc1ccc(NC(=O)Cn2c(=O)oc3cc(S(=O)(=O)N4CCC(C)CC4)ccc32)cc1Cl	1%	/	/	/	-5%
Cn1ncc(Cl)c1C(=O)N/N=C/c1ccccn1	-10%	-1%	1%	-9%	7%
COc1ccc(CCC(=O)N2c3ccccc3N=C(c3ccc(C(F)(F)F)cc3)C2C(=O)NC(C)(C)C)cc1 (configuration not stated)	26%	/	/	/	4.5µM*
C1=CC2=NC34CCCCC3CC3=C(CCCC3)N4C2=CC1=NC1CCCCC1 (configuration not stated)	?	/	/	-6%	10µM*
O=C1C(c2ccc(F)cc2)N(Cc2ccccc2Cl)C(=O)CN1C1CCCCC1 (configuration not stated)	0%	/	/	/	?
Cc1cccc(C(=O)NCCc2nc3ccccc3n2Cc2ccc(Cl)cc2)c1	-7%	/	/	/	?
CN(C(=O)CCN1C(=O)/C(=C/c2ccc(F)cc2)SC1=S)C1CCS(=O)(=O)C1 (configuration not stated)	-3%	/	/	1%	-22%
CC(C)C[C@H](NC(=O)c1nc[nH]c1C(=O)N(C)Cc1ccccc1)C(=O)OCc1ccccc1	-5%	3.5µM*	-11%	5%	?
CCOC(=O)C1=C(CS(=O)(=O)c2ccc(C)cc2)NC(=O)NC1c1ccc(C(C)C)cc1 (configuration not stated)	-24%	/	/	-1%	?
COc1ccc(S(=O)(=O)Nc2ccc(Cc3ccncc3)cc2)cc1C	-13%	22µM*	32%	13%	-28%
O=C(NNC(=S)NCC1CCCO1)c1cc(Br)ccc1Cl (configuration not stated)	-7%	20µM*	3.2µM*	-9%	-1%
SMILES	GLP1R cytotox	VP16 counter	RORg inh	GLP1R ag	GLP1R inv ag
Cn1ncc2c(NNC(=O)c3ccccc3Cl)ncnc21	-22%	?	1µM*	-6%	15%
COc1cc(CCCN2C(=S)NC[C@@H]2c2ccccc2)cc(OC)c1OC	-8%	?	10µM*	-2%	3%
Cc1ccc(OCCCSc2nc(-c3ccc(C(C)(C)C)cc3)nc3cc(=O)[nH]n23)cc1C	2%	/	/	/	11%
C/C(Cn1cnc([N+](=O)[O-])n1)=N\NC(=O)c1ccccc1O	-13%[7.66 µM]	?	13µM*	5%	7%[7.66 µM]
O=C1c2ccccc2NC(c2cccc([N+](=O)[O-])c2)N1O (configuration not stated)	-25%	-1%	?	1%	?
Cc1onc(-c2ccccc2Cl)c1C(=O)NC(=S)NCCc1ccccc1	6%[1.53 µM]	20µM*	10µM*	1%	?
Cc1c(CC(C)(C)C(=O)O)n(Cc2ccc(Cl)cc2)c2ccc(F)cc12	/	-7%	26%	/	/
Cc1nc(NC(=O)c2ccco2)sc1C(=O)O	10%	11µM*	7.1µM*	7%	?
CCOC(=O)C1(CCOc2ccccc2)CCN(Cc2cccc(OC)c2OC)CC1	-4%	-9%	14%	21%	10µM*
COc1ccc2nc3c(c(-c4ccccc4)c2c1)CCC3	6%	18µM*!	11µM*	19%	-6%
Cn1c(CNc2cccc(Cl)c2)nnc1SCC#N	-1%	-12%	25%	0%	2%
C=C1C(=O)OC2C[C@@]3(C)CCCC(C)C3=CC12 (some centres not stated)	/	?	10µM*	/	/
CCCCN(CCCC)c1nc2ccccc2nc1C(C#N)C(=O)NCCCOC (configuration not stated)	131%	-7%	-26%	1%	-14%
CCCc1nnc(NC(=O)c2cc(=O)c3ccccc3o2)s1	6%	/	/	/	5%
CCC1CCCCN1C(=S)NC1CCCCC1 (configuration not stated)	-6%	?	10µM*	0%	1%
NS(=O)(=O)c1ccc(NC(=S)N2CCN(Cc3ccc(Cl)c(Cl)c3)CC2)cc1	-4%	?	?	5%	8.9µM*
O=C(NC(=S)Nc1ccccc1N1CCCC1)c1ccco1	?	-6%	18%	14%	-32%
Cc1ccn2c(NC3CCCCC3)c(-c3cccc(-c4cccc(Cl)c4)c3)nc2c1	?	/	/	-4%	4µM*
CCO[C@@H]1OC(C(=O)N2CCCCCCC2)=C[C@H](c2ccc(C(F)(F)F)cc2)[C@H]1CCCO	1%	-16%	26%	20%	10µM*
Cc1c(C(=O)N(C)C)sc2c1c(=O)n(-c1ccc(F)cc1)c(=O)n2Cc1cc(=O)n2ccccc2n1	-6%	/	/	/	28%
O=C(/C=C/Nc1ccc(F)c(Cl)c1)c1ccccc1	0%	0%	31%	7%	-3%
Cc1cccc(N2CCN(S(=O)(=O)c3ccc(-c4cc(C(F)(F)F)on4)s3)CC2)c1C	-6%	/	/	/	2%
COc1cccc2c1C(=O)C=C(C)C2=O	36%	7.1µM*	11µM*	-7%	?
CCOC(=O)c1ccc(NC(=O)CCNS(=O)(=O)c2cc(Br)cnc2N)cc1	-9%	-6%	1%	5%	?

Source: PubChem BioAssay
